Bioassay records from PubChem.
Compounds with a hit are over-represented: about 2.4% of the library has one in this group of screens.
HSF1 inh – HSF1 inhibition; NIH3T3-HGL HSE-luciferase, MG132-induced, luminescence 8 h; active compounds read low; activity change, negative = inhibition, % at 7.5 µM (by protocol); hit rate 0.77% among 300,000;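 active = more than half of replicate wells show activity change below -50%, luminescence cut by over half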;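 note: luciferase reports HSF-1 transcriptional activity via heat shock element; 0% = median of DMSO wells and -100% = zero luminescence signal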
STAT1 inh – reduces IFN-gamma driven STAT1 reporter signal; hit rate 0.35% among 200,000; inhibition, % at 5.5 µM; NIH 3T3 STAT1-luciferase reporter, luminescence; AID 920;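 active = inhibition above a set limit, the mean inhibition across all tested compounds plus 3 SD, cut at about 34% in these data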;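 note: 0% = IFN-gamma with DMSO and 100% = IFN-gamma with 300 µM nifuroxazide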
TRAIL sens C8 – sensitizes caspase-8 expressing cells to TRAIL; hit rate 1% among 360,000; inhibition (viability loss, TRAIL sensitization), % at 10 µM; NB7+C8 cells + TRAIL, ATPlite viability luminescence;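 active = compounds causing at least 50% loss of cell viability in the single-dose screen, relative to plate controls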
STAT3 blocker – reduces IL-6 driven STAT3 reporter signal | U3A cells, IL-6 STAT3-luciferase reporter, luminescence; host cell line lacks STAT1 | inhibition, % at 5.5 µM | hit rate 0.89% among 190,000 | AID 862;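 active = inhibition above the mean inhibition across all screened compounds plus 3 SD, cut at about 44% in these data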;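 note: 0% = DMSO only wells and 100% = 100 µM nifuroxazide control wells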
HSP90 inh – HSP90 refolding inhibition in rabbit reticulocyte lysate | luciferase refolding luminescence, 3 h | hit rate 0.91% among 290,000 | inhibition, % at 5.6 µM | AID 1789;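 active = inhibition above the screen-wide mean plus 3 SD, computed separately per campaign, cut at about 16% in these data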;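 note: 0% = DMSO wells and 100% = 60 µM geldanamycin wells; inhibitors lower the luminescence because luciferase stays unfolded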
PPC-1+TRAIL kill – PPC-1 cancer cell killing with TRAIL present; cell killing (% activity), % at 4 µM or 5 µM; PPC-1 cells + TRAIL, ATPLite viability luminescence; hit rate 0.41% among 220,000;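 active = cell killing above 50% in the first pass at 4 µM, then a duplicate retest at 5 µM averaging 50% or more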;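 note: plate controls were cells with TRAIL plus DMSO for no effect and medium-only wells lacking cells for full effect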
* hit, by the source's call; / = not tested or not shown.

SMILES | HSF1 inh | STAT1 inh | TRAIL sens C8 | STAT3 blocker | HSP90 inh | PPC-1+TRAIL kill
COc1ccc(-c2cc(C(=O)N/N=C/c3cc(OC)c(OC)cc3OC)c3ccccc3n2)cc1 | -0.7 | / | 28.3 | / | / | /
Cc1cccc(OCC(=O)Nc2ccncc2)c1C | -67.9* | / | 23.3 | / | -3.0 | /
COc1ccc(C(=O)NCCn2cc(SCC(=O)NCc3ccco3)c3ccccc32)cc1 | -14.8 | -6.4 | -1.4 | 6.5 | 59.4* | -25.2
CC1(C(=O)Nc2ccc3c(c2)OCO3)CCN1C(=O)CCc1ccc(Cl)cc1Cl (centres undefined) | / | / | -6.9 | / | / | /
O=C1c2ccccc2NC(c2ccccc2)N1/N=C/c1ccccc1 (centres undefined) | 27.4 | -13.9 | 54.7* | 18.1 | 1.6 | 36.0
COC(=O)CC1C(=O)NCCN1C(=O)NC1CCCCC1 (centres undefined) | 0.3 | -0.7 | -6.1 | 5.6 | -0.5 | 14.5
CCOC(=O)[C@]12CCCC=C1N(CCc1ccc(OC)c(OC)c1)C(=O)[C@H](CC(=O)N1CCCCC1)C2 | / | / | -5.4 | / | / | /
CC(/C=N/NC(=O)c1n[nH]c2c1CCC2)=C\c1ccccc1 | 2.1 | -23.8 | 47.1* | -31.9 | 1.2 | 20.1
CCc1ccc(C(C)NC(=O)c2ccc3c(c2)OCO3)cc1 (centres undefined) | 11.2 | / | -13.0 | / | -0.5 | /
CCN1/C(=C/C(C)=C/c2sc3ccccc3[n+]2CC)Sc2ccccc21 | 2.6 | 45.1* | 50.4* | 95.9* | 0.9 | 47.3
CCOC(=O)c1ccccc1NC(=O)c1ccc2c(SCC(=O)O)c3c(nc2c1)CCCC3 | -76.8* | / | -8.2 | / | 4.2 | /
CN(C)CCNc1ncnc2c1cnn2-c1ccc(Cl)cc1 | -11.0 | -19.4 | 39.8 | 3.2 | 5.1 | 1.3
O=C(CCl)Nc1ccccc1C(=O)Nc1ccc2c(c1)OCO2 | 22.0 | / | 49.5* | / | 9.1 | 43.6
O=C(NC12CC3CC(CC(C3)C1)C2)N1CCN(C(=O)C2CCCO2)CC1 (centres undefined) | -54.5* | -0.2 | 6.5 | -4.3 | 2.2 | -10.4
Cc1ccccc1-c1nc2sc(C)c(C)c2c(=O)o1 | -35.0 | / | -3.7 | / | -2.5 | /
COCC(=O)N1C[C@@H](C)[C@@H](OC)CN(C)C(=O)c2ccc(NC(=O)c3cnccn3)cc2OC[C@H]1C | / | / | 2.1 | / | / | /
O=C(Nc1ccc2c(c1)OCCO2)c1cccc2nc3ccccc3nc12 | 6.8 | -8.3 | 60.1* | 33.8 | 0.6 | 23.1
COc1ccc(N2CCN(S(=O)(=O)c3cc4c(cc3C)N(C(C)=O)CCO4)CC2)cc1 | -58.1* | / | -10.1 | / | -2.1 | /
CC(C)(CC1(C)NC(=O)NC1=O)OCc1ccccc1 (centres undefined) | / | / | 0.7 | / | / | /
Cc1onc(-c2c(F)cccc2Cl)c1C(=O)c1ccccc1 | -60.9* | / | -19.0 | / | 0.7 | -0.5
Cc1cc(/C=N/Nc2ccc([N+](=O)[O-])cn2)c(C)n1-c1ccccc1 | 9.4 | -26.7 | -6.7 | -18.9 | 16.3* | -0.7
O=[N+]([O-])C1C(c2ccccc2)C12c1ccccc1-c1ccccc12 (centres undefined) | / | / | 30.2 | / | / | /
COc1ccc(CCN2CC(C(=O)NCc3cccc(F)c3)CCC2=O)cc1 (centres undefined) | / | / | 9.2 | / | / | /
O=C(/C=C/[C@H]1O[C@@H](n2ccc(=O)[nH]c2=O)[C@H](O)[C@@H]1O)N1CCN(CCc2ccccc2)CC1 | / | / | 0.9 | / | / | /
Cc1ccccc1OCC(O)CNC1CCC(NCC(O)COc2ccccc2C)CC1 (centres undefined) | 1.7 | / | 92.8* | / | 4.4 | /
SMILES | HSF1 inh | STAT1 inh | TRAIL sens C8 | STAT3 blocker | HSP90 inh | PPC-1+TRAIL kill
CN(C)c1cccc(C(=O)Nc2cccc(F)c2)c1 | -3.5 | -34.4 | -14.5 | 2.8 | -2.7 | 34.5
COc1ccc(C(=O)c2ccc(Cl)cc2)c2ccccc12 | -7.5 | -9.2 | 3.0 | 0.4 | 0.1 | 1.9
Cc1cc(C(=O)COC(=O)c2cc(O)c3ccccc3c2O)c(C)n1CC1CCCO1 (centres undefined) | / | 5.4 | 0.4 | -43.5 | 1.5 | 9.0
CCc1ccc(NC(=O)CSc2ccc(-c3cccnc3)nn2)cc1 | -75.9* | / | 4.7 | / | 0.9 | /
O=C(COC(=O)c1ccccc1C(=O)OCC(=O)NCCc1c[nH]c2ccccc12)NCCc1c[nH]c2ccccc12 | 18.2 | / | 11.1 | / | / | /
Cc1nn(-c2ccccc2)c(/N=C/c2ccc(O)cc2)c1-c1ccccc1 | 28.1 | -28.6 | 52.8* | -5.4 | 0.8 | 39.6
CC1NC(=O)c2ccccc2-n2c1nc1ccc(F)cc1c2=O (centres undefined) | / | / | -8.5 | / | / | /
Cc1cc(C(=O)Nc2cccc(-c3ccc(N4CCOCC4)nn3)c2)ccc1[N+](=O)[O-] | 11.2 | / | 50.5* | / | / | /
Cc1cccc(NC(=S)NCc2ccc3c(c2)OCO3)c1 | 7.7 | 2.6 | -16.5 | 2.7 | -4.7 | 27.5
COc1cccc(NC(=O)CSc2ncnc3c2cnn3Cc2ccccc2)c1 | 1.9 | -1.6 | -30.9 | 11.3 | 5.2 | -5.6
Cc1cc(C)c2c(n1)SCC(=O)N2CC(=O)Nc1cccc(Cl)c1 | -3.4 | / | 11.4 | / | 31.3* | /
O=C(Nc1cccc(-c2ccc(N3CCCCC3)nn2)c1)c1ccco1 | 16.9 | / | 81.1* | / | / | /
CCOC(=O)c1ccc(Nc2ncnc3nc[nH]c23)cc1 | -75.1* | -5.7 | 33.8 | 17.4 | -2.4 | 33.0
CCCCCc1cc(=O)oc2c(C(CCN(CC)CC)c3cc(OC)c(OC)c(OC)c3)c(OC)cc(OC)c12 (centres undefined) | 5.2 | / | 75.0* | / | / | 12.7
c1ccc(-c2nc3ccccc3c3nncn23)cc1 | -59.2* | -2.5 | 7.3 | 2.9 | 0.9 | 10.9
O=C(CC(Nc1cccc(Cl)c1Cl)C(=O)O)c1ccccc1 (centres undefined) | 21.0 | -5.1 | -0.9 | -46.6 | -0.8 | 26.8
CCCn1c(O)c(C=Nc2ccccc2)sc1=S | 26.2 | -43.1 | 4.7 | 7.6 | -0.6 | -1.1
CN(Cc1nc(-c2ccccc2)no1)C(=O)c1ccc2c(c1)OCO2 | -59.3* | / | -4.1 | / | / | /
COc1cccc(/C=N/Nc2ccc([N+](=O)[O-])cn2)c1O | 63.2 | / | 59.8* | / | 11.4 | /
CC(=O)COc1ccccc1OC(=O)c1ccco1 | -51.1* | 4.3 | -11.1 | 7.2 | -1.9 | 21.4
Cc1ccc(C(=O)Cn2nc(C(=O)O)c3ccccc3c2=O)cc1C | 27.6 | / | 21.5 | / | -2.6 | 10.8
O=C(N/N=C/C(Br)=C\c1ccccc1)c1n[nH]c2c1CCC2 | 210.2 | -31.9 | 35.6 | -49.5 | 3.8 | 37.4
COc1ccc(CN(C(=O)c2ccco2)c2ccc(Br)cc2)cc1OC | 11.0 | 1.1 | -8.1 | -6.3 | -3.4 | -8.2
CCOC(=O)c1cnc2ccc(C(=O)OC)cc2c1NCCCN1CCOCC1 | -82.6* | / | 1.0 | / | -1.8 | /
COC(=O)c1ccccc1NC1=C/C(=N\S(=O)(=O)c2cccs2)c2ccccc2C1=O | 33.4 | -9.9 | 80.4* | -36.1 | 4.1 | 4.1
SMILES | HSF1 inh | STAT1 inh | TRAIL sens C8 | STAT3 blocker | HSP90 inh | PPC-1+TRAIL kill
CC(=O)Nc1ccc(CN2CCC(CO)(CCOc3ccccc3)CC2)cc1 | -56.2* | 4.6 | 1.8 | 1.9 | 1.2 | 2.2
CC(=O)Nc1cc(NC(C)=O)c(N=Nc2ccccc2)cc1C | 7.6 | / | -1.0 | / | 1.1 | -1.0
CC(C)NC(=O)CN1CCN(C(c2ccnc3ccccc23)c2nnnn2-c2ccc3c(c2)OCCO3)CC1 (centres undefined) | / | / | 7.3 | / | / | /
Cc1ccc(NC(=O)N2CCCC2C(=O)NCC2CCCCC2)cc1 (centres undefined) | -89.3* | / | -10.5 | / | -2.5 | /
Cc1ccnc(SCC(=O)N2CCN(C(c3ccccc3)c3ccccc3)CC2)n1 | 6.3 | -2.8 | -7.9 | 5.2 | 16.2* | -5.4
O=C(NC(=S)Nc1ccc(F)cc1)c1ccc2c(c1)OCCO2 | -67.9* | -58.9 | 19.6 | 24.0 | 8.0 | 26.1
